# Read-outs that look alike come from different tables or passages of the source.
# Tests used:
# Set-up in all cases: species or system human, MV4-11 + K-562 + COLO205 + SK-N-BE2 + OVCAR-8
# CDK7 = settings: read-out: apparent Kd, n = 1
# ERCC2 = settings: read-out: apparent Kd, n = 1
# FER = settings: read-out: apparent Kd, n = 1
# PIP4K2C = settings: read-out: apparent Kd, n = 1
# PLK4 = settings: read-out: apparent Kd, n = 1
# PRKAA1 = settings: read-out: apparent Kd, n = 1
# PRKD3 = settings: read-out: apparent Kd; compound concentrations:100 nM and 1000 nM (sheet 'Samples'); n = 1
# PTK2B = settings: read-out: apparent Kd, n = 1
# PTK2 = settings: read-out: apparent Kd, n = 1
# RPS6KA6 = settings: read-out: apparent Kd, n = 1
# PRKD2 = settings: read-out: apparent Kd; compound concentrations:100 nM and 1000 nM (sheet 'Samples'); n = 1
# STK10 = settings: read-out: apparent Kd, n = 1
# FLT3 = settings: read-out: apparent Kd, n = 1
# MARK4 = settings: read-out: apparent Kd, n = 1
# PRKCQ = settings: read-out: apparent Kd, n = 1
# LATS1 = settings: read-out: apparent Kd, n = 1
# DYRK1A = settings: read-out: apparent Kd, compound concentrations: 100 nM and 1000 nM (sheet 'Samples'), n = 1
# MYLK3 = settings: read-out: apparent Kd, n = 1
# CDKL5 = settings: read-out: apparent Kd; compound concentrations:100 nM and 1000 nM (sheet 'Samples'); n = 1
# PRKCD = settings: read-out: apparent Kd; compound concentrations:100 nM and 1000 nM (sheet 'Samples'); n = 1
# [1] = compound concentrations:100 nM and 1000 nM (sheet 'Samples')
smiles,measurement,setting,value
Cc1ccc2c(-c3ccncc3)c(-c3ccc(F)cc3)nn2c1.Cl [GW461484A],potency estimated from few doses,CDK7; [1],288 nM
same,potency estimated from few doses,ERCC2; [1],214 nM
same,potency estimated from few doses,FER; [1],259 nM
same,potency estimated from few doses,PIP4K2C; [1],1560 nM
same,potency estimated from few doses,PLK4; [1],428 nM
same,potency estimated from few doses,PRKAA1; [1],773 nM
same,potency estimated from few doses,PRKD3,2110 nM
same,potency estimated from few doses,PTK2B; [1],354 nM
same,potency estimated from few doses,PTK2; [1],462 nM
same,potency estimated from few doses,RPS6KA6; [1],248 nM
Cc1cccc(-c2nc(Nc3ccncc3)c3sccc3n2)n1 [GW869641X],potency estimated from few doses,PRKD2,1.4 nM
same,potency estimated from few doses,PRKD3,3.56 nM
same,potency estimated from few doses,STK10; [1],1730 nM
CN(c1ccc(NC(=O)N2CCN(CCCN3CCOCC3)CC2)cc1)c1ccnc(Nc2ccc(CS(C)(=O)=O)cc2)n1.Cl [GW830899A],potency estimated from few doses,"CDK7; compound concentrations: 100 nM and 1000 nM (sheet 'Samples'), CATDS: 3.2126813899460802E-2",560 nM
same,potency estimated from few doses,"ERCC2; compound concentrations: 100 nM and 1000 nM (sheet 'Samples'), CATDS: 3.5571834197337601E-2",471 nM
same,potency estimated from few doses,"FER; compound concentrations: 100 nM and 1000 nM (sheet 'Samples'), CATDS: 2.4500715622852599E-2",940 nM
same,potency estimated from few doses,"FLT3; compound concentrations: 100 nM and 1000 nM (sheet 'Samples'), CATDS: 9.7213478094733505E-2",119 nM
same,potency estimated from few doses,"MARK4; compound concentrations: 100 nM and 1000 nM (sheet 'Samples'), CATDS: 2.1363637318540001E-2",1290 nM
same,potency estimated from few doses,"PRKAA1; compound concentrations: 100 nM and 1000 nM (sheet 'Samples'), CATDS: 2.4895545924416802E-2",909 nM
same,potency estimated from few doses,"PRKCQ; compound concentrations: 100 nM and 1000 nM (sheet 'Samples'), CATDS: 2.35958557762035E-2",1020 nM
same,potency estimated from few doses,"PTK2; compound concentrations: 100 nM and 1000 nM (sheet 'Samples'), CATDS: 2.9725199889124199E-2",643 nM
CCn1c(-c2nonc2N)nc2c(C#CCN)ncc(OCCCN)c21.O=C(O)C(F)(F)F [GSK561866B],potency estimated from few doses,"LATS1; compound concentrations: 100 nM and 1000 nM (sheet 'Samples'), CATDS: 0.187665654048491",38.9 nM
COc1ccc(Nc2ncc(C#N)c(Nc3ccccc3C(N)=O)n2)cc1N1CCN(C)CC1.Cl [GSK1558669A],potency estimated from few doses,DYRK1A; CATDS: 6.6106373934709103E-3,954 nM
same,potency estimated from few doses,"FER; compound concentrations: 100 nM and 1000 nM (sheet 'Samples'), CATDS: 1.1172004845485001E-2",137 nM
same,potency estimated from few doses,"FLT3; compound concentrations: 100 nM and 1000 nM (sheet 'Samples'), CATDS: 2.0604812795468701E-2",35.1 nM
same,potency estimated from few doses,"LATS1; compound concentrations: 100 nM and 1000 nM (sheet 'Samples'), CATDS: 9.7361630406248897E-3",205 nM
same,potency estimated from few doses,"MARK4; compound concentrations: 100 nM and 1000 nM (sheet 'Samples'), CATDS: 1.5249165601859399E-2",64.4 nM
same,potency estimated from few doses,"MYLK3; compound concentrations: 100 nM and 1000 nM (sheet 'Samples'), CATDS: 2.6075418388892199E-2",23.1 nM
same,potency estimated from few doses,"PIP4K2C; compound concentrations: 100 nM and 1000 nM (sheet 'Samples'), CATDS: 5.8169442722308101E-3",2240 nM
same,potency estimated from few doses,"PLK4; compound concentrations: 100 nM and 1000 nM (sheet 'Samples'), CATDS: 7.9359519159901901E-3",415 nM
same,potency estimated from few doses,"PRKAA1; compound concentrations: 100 nM and 1000 nM (sheet 'Samples'), CATDS: 2.0149023571651901E-2",36.6 nM
same,potency estimated from few doses,"PTK2B; compound concentrations: 100 nM and 1000 nM (sheet 'Samples'), CATDS: 1.3529380969040701E-2",84.5 nM
same,potency estimated from few doses,"PTK2; compound concentrations: 100 nM and 1000 nM (sheet 'Samples'), CATDS: 4.75918589440152E-2",9.26 nM
same,potency estimated from few doses,"RPS6KA6; compound concentrations: 100 nM and 1000 nM (sheet 'Samples'), CATDS: 2.0856200348519E-2",34.3 nM
same,potency estimated from few doses,"STK10; compound concentrations: 100 nM and 1000 nM (sheet 'Samples'), CATDS: 1.0596963300075399E-2",159 nM
CC(C)N1CCC(n2cnc(-c3ccc(F)cc3)c2-c2ccnc(N)n2)CC1 [SB-223132],potency estimated from few doses,CDK7; [1],310 nM
same,potency estimated from few doses,CDKL5,1520 nM
same,potency estimated from few doses,ERCC2; [1],206 nM
same,potency estimated from few doses,FER; [1],358 nM
same,potency estimated from few doses,PIP4K2C; [1],1200 nM
same,potency estimated from few doses,PLK4; [1],757 nM
same,potency estimated from few doses,PRKAA1; [1],631 nM
same,potency estimated from few doses,PTK2B; [1],378 nM
same,potency estimated from few doses,PTK2; [1],433 nM
same,potency estimated from few doses,RPS6KA6; [1],466 nM
same,potency estimated from few doses,STK10; [1],2020 nM
CCn1c(-c2nonc2N)nc2c(C#CC(C)(C)O)nc(OCCNC)cc21.Cl [GSK949675A],potency estimated from few doses,LATS1; [1],401 nM
same,potency estimated from few doses,PRKCQ; [1],1680 nM
CONC1=NC(=O)/C(=C/c2ccc3ncccc3c2)S1 [RO4613269-000],potency estimated from few doses,DYRK1A; CATDS: 0.14801064181583801,1100 nM
O=C1NC(=O)C(N2CCc3ccccc32)=C1c1ccccc1Cl [SB-373598],potency estimated from few doses,CDK7; [1],93.7 nM
same,potency estimated from few doses,CDKL5,1390 nM
same,potency estimated from few doses,ERCC2; [1],114 nM
same,potency estimated from few doses,FER; [1],183 nM
same,potency estimated from few doses,FLT3; [1],1500 nM
same,potency estimated from few doses,LATS1; [1],994 nM
same,potency estimated from few doses,MARK4; [1],884 nM
same,potency estimated from few doses,MYLK3; [1],974 nM
same,potency estimated from few doses,PIP4K2C; [1],1020 nM
same,potency estimated from few doses,PLK4; [1],273 nM
same,potency estimated from few doses,PRKAA1; [1],273 nM
same,potency estimated from few doses,PRKCD,2190 nM
same,potency estimated from few doses,PRKCQ; [1],1580 nM
same,potency estimated from few doses,PRKD2,1920 nM
same,potency estimated from few doses,PTK2B; [1],129 nM
same,potency estimated from few doses,PTK2; [1],173 nM
same,potency estimated from few doses,RPS6KA6; [1],125 nM
same,potency estimated from few doses,STK10; [1],996 nM
